From PubChem BioAssay (Tox21) come the findings set out here.

Test [1] concerns the target Aryl hydrocarbon receptor (Homo sapiens) (UniProt P35869). As to the kind of experiment: qHTS assay to identify small molecule that activate the aryl hydrocarbon receptor (AhR) signaling pathway (AID 743085).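 For activation: HG2L7.5c1 human HepG2 liver cells with stably integrated DRE-driven firefly reporter; series mostly up to about 70 µM.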 Note: nearly all actives have a fitted effect of over 15% in size. Note: potency is the fitted concentration of half-maximal effect. In a few lines: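 HepG2 cells (HG2L7.5c1) stably carrying a firefly luciferase reporter driven by 20 dioxin responsive elements were exposed to compound for 24 h at 37C after a 5 h settling period; luminescence rise (ONE-Glo) indicated activation.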
A general note: qHTS replaces the single test concentration by a dilution series.

For test [2], the target named is Peroxisome proliferator-activated receptor gamma (Homo sapiens) (UniProt P37231). The test is described as follows: qHTS assay to identify small molecule agonists of the peroxisome proliferator-activated receptor gamma (PPARg) signaling pathway (AID 743094; active = well fitted activation curve with a large enough effect in the signal ratio in the repeat runs, not every such curve was filed as active; the % refers to the signal ratio). In a few lines: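 Compounds dissolved in DMSO were added to PPARg UAS-bla HEK293H cells for 17 h at 37C, and reporter expression was quantified by fluorescence intensity after 1 h with LiveBLAzer B/G FRET substrate.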

Test [3] in a line: qHTS assay to identify small molecule antagonists of the peroxisome proliferator-activated receptor gamma (PPARg) signaling pathway - cell viability counter screen (AID 743194). Note: nearly all actives have a fitted effect of over 55% in size. In a few lines:
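Viability was measured as CellTiter-Glo luminescence in GeneBLAzer PPARg UAS-bla HEK293H cells. These cells had been exposed 17 h at 37 C to compounds together with rosiglitazone at 50 nM final, with the beta-lactamase readout taken in the same wells.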

Test [4] can be described thus: qHTS assay for small molecule agonists of the antioxidant response element (ARE) signaling pathway - cell viability counter screen (AID 743203; calls by dose curve; note: nearly all actives have a fitted effect of over 55% in size; note: potency is the fitted concentration of half-maximal effect). The essentials: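 Following 16 hrs of compound treatment at 37C, HepG2 cells with an ARE-controlled beta-lactamase gene were lysed with CellTiter-Glo. Luminescence was read after 30 min at room temperature.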
Test [5] can be described thus: qHTS assay for small molecule activators of the heat shock response signaling pathway - cell viability counter screen (AID 743209). Note: nearly all actives have a fitted effect of over 50% in size. The essentials: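 Readout: CellTiter-Glo luminescence, 30 min at room temperature. System: HSE-bla HeLa cells, 1500/well, plated overnight. Treatment: compounds in DMSO, 5 h at 37 C.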
A short description of test [6]: qHTS assay to identify small molecule antagonists of the peroxisome proliferator-activated receptor delta (PPARd) signaling pathway - cell viability counter screen (AID 743213). Note: nearly all actives have a fitted effect of over 50% in size. In a few lines: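 Agonist-stimulated (L165041, 300 nM final) HEK293H PPARd UAS-bla cells are exposed to compounds for 17 h at 37 C, and ATP-based luminescence (CellTiter-Glo) from the same wells reports cytotoxicity.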

Test [7] has as its target Peroxisome proliferator-activated receptor delta (Homo sapiens) (UniProt Q03181). The test is described as follows: qHTS assay to identify small molecule antagonists of the peroxisome proliferator-activated receptor delta (PPARd) signaling pathway (AID 743215; active = well fitted inhibition curve with a large enough effect in the signal ratio in the repeat runs, not every such curve was filed as active; the % refers to the signal ratio; note: series mostly up to about 62 µM). In a few lines:
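HEK293H UAS-bla, PPARd; agonist L165041 300 nM final with cpd in DMSO; 37 C 17 h; FRET substrate, RT 2 h; fluorescence intensity.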

For test [8], the target named is Bile acid receptor (Homo sapiens) (UniProt Q96RI1). As to the kind of experiment: qHTS assay to identify small molecule antagonists of the farnesoid-X-receptor (FXR) signaling pathway (AID 743217; active = well fitted inhibition curve with a large enough effect in the signal ratio in the repeat runs, not every such curve was filed as active; the % refers to the signal ratio). The essentials: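 GeneBLAzer FXR-UAS-bla HEK 293T, CDCA-stimulated (50 uM final). Compound treatment 16 h, 37 °C. Detection: beta-lactamase cleavage of B/G FRET substrate, fluorescence.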

Test [9] shares this target. The test is described as follows: qHTS assay to identify small molecule agonists of the farnesoid-X-receptor (FXR) signaling pathway (AID 743220; active = well fitted activation curve with a large enough effect in the signal ratio in the repeat runs, not every such curve was filed as active; the % refers to the signal ratio). The essentials:
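Beta-lactamase reporter under UAS control in GeneBLAzer FXR HEK 293T cells (5000/well) measured with LiveBLAzer FRET substrate after 2 h at room temperature. Compound exposure lasted 16 h at 37C.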

The nature of test [10]: qHTS assay to identify small molecule antagonists of the farnesoid-X-receptor (FXR) signaling pathway - cell viability counter screen (AID 743221; active = well fitted cell-killing curve with a large enough effect in the repeat runs, not every such curve was filed as active; note: nearly all actives have a fitted effect of over 50% in size). The essentials: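 FXR-UAS-bla HEK 293T cells were treated with test compounds plus chenodeoxycholic acid (50 uM final) for 16 h at 37 C. Cell viability in the same wells was then read as CellTiter-Glo luminescence after 30 min at room temperature.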

Test [11] addresses Vitamin D3 receptor (Homo sapiens) (UniProt P11473). As to the kind of experiment: qHTS assay to identify small molecule agonists of the vitamin D receptor (VDR) signaling pathway (AID 743222; calls by dose curve). In a few lines:
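In VDR-bla cells, compound-induced beta-lactamase expression is quantified by FRET substrate fluorescence. Treatment lasts 16 h at 37C; substrate develops 2 h at room temperature.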

Test [12] in a line: qHTS assay to identify small molecule agonists of the vitamin D receptor (VDR) signaling pathway - cell viability counter screen (AID 743224). Note: series mostly up to about 63 µM; nearly all actives have a fitted effect of over 50% in size. The essentials:
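Plated VDR-bla cells (4 h, 37C) received compound, incubated 16 h, then LiveBLAzer substrate 2 h RT; CellTiter-Glo added afterwards, luminescence read at 30 min.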

Test [13] can be described thus: qHTS assay to identify small molecule that activate the aryl hydrocarbon receptor (AhR) signaling pathway - cell viability counter screen (AID 743086). Note: nearly all actives have a fitted effect of over 45% in size. Note: potency is the fitted concentration of half-maximal effect. The essentials:
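Cytotoxicity counter screen: CellTiter-Fluor signal (30 min, 37 C) in 4000 HepG2 cells/well carrying the DRE-luciferase reporter, following 24 h compound exposure at 37 C.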

Test [14] has as its target Peroxisome proliferator-activated receptor gamma (Homo sapiens) (UniProt P37231). The test is described as follows: qHTS assay to identify small molecule antagonists of the peroxisome proliferator-activated receptor gamma (PPARg) signaling pathway (AID 743191; calls by dose curve; note: nearly all actives have a fitted effect of over 30% in size; note: potency is the fitted concentration of half-maximal effect). In a few lines:
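Beta-lactamase reporter under UAS control in HEK293H PPARg-bla cells; compound treatment 17 h at 37C. Read-out: fluorescence intensity after 1 h room-temperature incubation with LiveBLAzer B/G FRET substrate.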

A short description of test [15]: qHTS assay for small molecule activators of the heat shock response signaling pathway (AID 743210; active = well fitted activation curve with a large enough effect in the signal ratio in the repeat runs, with a control signal flat, not every such curve was filed as active; the % refers to the signal ratio;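 note: HeLa cells with beta-lactamase reporter driven by heat shock elements; series mostly up to about 63 µM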). The essentials: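 HeLa HSE-bla cells, overnight plating; cpd in DMSO 5 h, 37 C; LiveBLAzer B/G FRET substrate 2.5 h RT; fluorescence intensity read.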
Test [16] is described as follows: qHTS assay to identify small molecule agonists of the peroxisome proliferator-activated receptor delta (PPARd) signaling pathway - cell viability counter screen (AID 743211). Note: nearly all actives have a fitted effect of over 55% in size. Note: potency is the fitted concentration of half-maximal effect. The essentials:
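PPARd-bla HEK293H cells (UAS-beta-lactamase reporter) were treated with compounds for 17 h at 37 C. Viability was then read in the same wells by CellTiter-Glo luminescence after 30 min at room temperature.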

Test [17] concerns the target Peroxisome proliferator-activated receptor delta (Homo sapiens) (UniProt Q03181). As to the kind of experiment: qHTS assay to identify small molecule agonists of the peroxisome proliferator-activated receptor delta (PPARd) signaling pathway (AID 743212; calls by dose curve). The essentials:
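HEK293H PPARd-bla cells; 5 h preincubation 37 C/5% CO2; compound (DMSO) 37 C; LiveBLAzer B/G FRET substrate 2 h RT; fluorescence intensity.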

A short description of test [18]: qHTS assay to identify small molecule agonists of the farnesoid-X-receptor (FXR) signaling pathway - cell viability counter screen (AID 743218). Note: nearly all actives have a fitted effect of over 45% in size. The essentials: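 Parallel cytotoxicity test: compound-treated (16 h, 37 C) HEK 293T FXR-bla reporter cells were lysed with CellTiter-Glo and luminescence recorded.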
For test [19], the target named is Vitamin D3 receptor (Homo sapiens) (UniProt P11473). The test is described as follows: qHTS assay to identify small molecule antagonists of the vitamin D receptor (VDR) signaling pathway (AID 743223; active = well fitted inhibition curve with a large enough effect in the signal ratio in the repeat runs, not every such curve was filed as active; the % refers to the signal ratio; note: potency is the fitted concentration of half-maximal effect). The essentials: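 VDR-bla cells were plated, incubated 4 h at 37C, then given compound and 1alpha,25-dihydroxyvitamin D3 (3 nM final). After 16 h at 37C, LiveBLAzer B/G FRET substrate was added for 2 h at room temperature and fluorescence read.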

Test [20] is described as follows: qHTS assay for small molecule agonists of the antioxidant response element (ARE) signaling pathway (AID 743202; active = well fitted activation curve with a large enough effect in the signal ratio in the repeat runs, not every such curve was filed as active; the % refers to the signal ratio; note: potency is the fitted concentration of half-maximal effect). In a few lines:
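Quantitative high-throughput format in HepG2 cells bearing an integrated ARE-beta-lactamase reporter. Compound exposure lasted 16 h at 37 C, and fluorescence was read 2 h after adding LiveBLAzer B/G substrate at room temperature.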

Inconclusive results are not listed. Active and inactive are the calls of the source. Unless noted, calls come from the whole dose curve; as a rule, active = well fitted curve in the direction sought with a large enough effect in the repeat runs; inconclusive = weak or mixed curves; inactive = no such curve, though single readings can be large; an effect the other way counts as inactive or inconclusive.

Peroxisome proliferator-activated receptor gamma (Homo sapiens), sequence (P37231 whole entry, looked up): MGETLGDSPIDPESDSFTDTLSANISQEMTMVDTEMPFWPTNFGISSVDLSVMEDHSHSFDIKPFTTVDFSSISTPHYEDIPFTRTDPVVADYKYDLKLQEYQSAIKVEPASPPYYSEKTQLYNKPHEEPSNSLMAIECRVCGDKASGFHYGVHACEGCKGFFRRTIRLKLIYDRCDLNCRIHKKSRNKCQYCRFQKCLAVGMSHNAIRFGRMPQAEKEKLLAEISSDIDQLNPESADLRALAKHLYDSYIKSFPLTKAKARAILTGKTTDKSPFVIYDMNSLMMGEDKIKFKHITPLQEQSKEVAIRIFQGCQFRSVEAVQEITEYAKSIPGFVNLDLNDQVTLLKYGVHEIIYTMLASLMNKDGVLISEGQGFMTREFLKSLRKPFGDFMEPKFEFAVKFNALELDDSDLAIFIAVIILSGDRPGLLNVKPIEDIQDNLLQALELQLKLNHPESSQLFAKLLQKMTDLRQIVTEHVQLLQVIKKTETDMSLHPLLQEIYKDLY
Aryl hydrocarbon receptor (Homo sapiens), sequence (P35869 whole entry, looked up): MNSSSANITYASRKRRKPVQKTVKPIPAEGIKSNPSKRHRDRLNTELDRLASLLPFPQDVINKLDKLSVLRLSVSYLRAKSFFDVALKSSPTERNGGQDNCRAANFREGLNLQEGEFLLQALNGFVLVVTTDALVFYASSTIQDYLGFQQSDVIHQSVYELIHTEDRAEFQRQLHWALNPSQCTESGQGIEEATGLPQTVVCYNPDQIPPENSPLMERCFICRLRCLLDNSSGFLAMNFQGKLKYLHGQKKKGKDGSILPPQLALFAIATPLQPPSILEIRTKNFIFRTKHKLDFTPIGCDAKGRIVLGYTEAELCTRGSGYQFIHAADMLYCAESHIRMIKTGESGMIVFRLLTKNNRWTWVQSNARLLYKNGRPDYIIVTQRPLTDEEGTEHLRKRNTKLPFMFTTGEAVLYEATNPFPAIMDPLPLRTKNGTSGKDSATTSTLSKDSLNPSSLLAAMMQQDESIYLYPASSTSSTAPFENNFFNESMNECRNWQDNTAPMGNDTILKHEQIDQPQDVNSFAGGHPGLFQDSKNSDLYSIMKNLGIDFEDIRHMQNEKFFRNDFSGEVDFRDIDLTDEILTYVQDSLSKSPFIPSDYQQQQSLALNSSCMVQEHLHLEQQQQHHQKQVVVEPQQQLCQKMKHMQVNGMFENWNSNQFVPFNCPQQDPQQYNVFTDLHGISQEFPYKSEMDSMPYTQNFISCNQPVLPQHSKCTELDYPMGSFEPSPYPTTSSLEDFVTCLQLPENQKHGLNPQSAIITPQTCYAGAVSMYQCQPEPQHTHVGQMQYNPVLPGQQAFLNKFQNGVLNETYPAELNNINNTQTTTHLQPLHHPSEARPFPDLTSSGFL
Bile acid receptor (Homo sapiens), sequence (Q96RI1 whole entry, looked up): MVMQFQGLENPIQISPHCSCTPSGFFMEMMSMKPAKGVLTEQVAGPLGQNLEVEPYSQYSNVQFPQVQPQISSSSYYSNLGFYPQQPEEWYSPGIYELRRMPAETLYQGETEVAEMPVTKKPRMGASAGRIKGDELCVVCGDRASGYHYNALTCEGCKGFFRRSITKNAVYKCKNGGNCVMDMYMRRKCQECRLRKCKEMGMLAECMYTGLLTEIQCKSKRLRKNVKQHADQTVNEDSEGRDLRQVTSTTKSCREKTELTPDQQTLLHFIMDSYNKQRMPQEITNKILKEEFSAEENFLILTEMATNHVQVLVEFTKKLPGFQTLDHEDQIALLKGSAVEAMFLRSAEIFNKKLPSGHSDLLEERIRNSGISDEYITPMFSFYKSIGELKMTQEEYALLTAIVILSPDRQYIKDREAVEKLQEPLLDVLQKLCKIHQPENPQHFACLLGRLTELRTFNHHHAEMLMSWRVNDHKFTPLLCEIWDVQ
Peroxisome proliferator-activated receptor delta (Homo sapiens), sequence (Q03181 whole entry, looked up): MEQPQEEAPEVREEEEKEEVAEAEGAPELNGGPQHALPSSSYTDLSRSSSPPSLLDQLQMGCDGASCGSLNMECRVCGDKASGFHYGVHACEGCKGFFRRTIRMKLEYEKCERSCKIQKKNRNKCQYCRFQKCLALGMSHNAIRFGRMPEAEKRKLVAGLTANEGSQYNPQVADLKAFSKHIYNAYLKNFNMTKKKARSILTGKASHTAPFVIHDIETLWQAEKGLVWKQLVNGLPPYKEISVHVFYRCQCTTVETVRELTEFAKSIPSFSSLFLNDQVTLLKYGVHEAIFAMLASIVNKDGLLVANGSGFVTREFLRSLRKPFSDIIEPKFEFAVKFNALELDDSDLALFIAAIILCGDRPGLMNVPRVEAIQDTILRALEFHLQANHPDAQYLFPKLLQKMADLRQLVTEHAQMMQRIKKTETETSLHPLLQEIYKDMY
Vitamin D3 receptor (Homo sapiens), sequence (P11473 whole entry, looked up): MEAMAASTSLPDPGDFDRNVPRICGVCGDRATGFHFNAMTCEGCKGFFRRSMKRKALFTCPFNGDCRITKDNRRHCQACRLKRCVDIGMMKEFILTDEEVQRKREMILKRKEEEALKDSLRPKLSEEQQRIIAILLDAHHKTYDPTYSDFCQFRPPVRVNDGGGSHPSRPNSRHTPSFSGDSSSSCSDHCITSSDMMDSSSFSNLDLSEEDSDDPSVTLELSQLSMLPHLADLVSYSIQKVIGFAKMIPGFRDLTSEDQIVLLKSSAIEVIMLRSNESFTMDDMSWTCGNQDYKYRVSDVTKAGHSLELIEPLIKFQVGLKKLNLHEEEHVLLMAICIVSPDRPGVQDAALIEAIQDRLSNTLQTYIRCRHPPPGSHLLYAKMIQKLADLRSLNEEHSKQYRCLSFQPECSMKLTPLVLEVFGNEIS

For the compound `O=C1Cc2ccccc2N1c1c(Cl)cccc1Cl`, the Potency result in test [1], in test [2], in [3], in test [4], in test [5] and in test [6] was “inactive” in each case. The Potency entry in test [7], in test [8], in test [9], in test [10], in [11] and in [12] was “inactive” each time.

Consider `Oc1c(I)cc(I)c2cccnc12`, for which the Potency entry in [13], in [2], in test [4], in test [5], in test [15] and in test [16] was “inactive” throughout. In addition, the Potency result in test [17], in test [6], in test [8], in test [18], in test [10] and in test [11] was “inactive” in each case. Moreover, the Potency in test [14] is 18.8 µM (active); in test [19], 21.3 µM (active).

As for `Nc1nc2ccc([N+](=O)[O-])cc2s1`, the figures for the Potency in [1] and in test [20] were 32.5 µM (active) and 9.69 µM (active), respectively. Also, the Potency result in test [2], in [4], in test [10] and in [12] was “inactive” throughout.

Take `CCCC(C(=O)OCCN(CC)CC)(c1ccccc1)c1ccccc1`: the Potency result in test [1], in [2], in [3], in test [4], in [5] and in [17] was “inactive” throughout. The Potency result in test [7], in test [18], in test [9], in test [10] and in test [11] was “inactive” throughout. Also, the Potency in [16] was 29.8 µM (active).

In the case of `Oc1cc2c(cc1O)[C@H]1c3ccc(O)c(O)c3OC[C@@]1(O)C2`, the Potency in test [13] was 27.6 µM (active). The Potency entry in test [2], in [4], in [16], in test [17], in test [6] and in test [10] was “inactive” throughout. Further, the Potency entry in [12] is “inactive”.

For the compound `CCCCCCCC/C=C\CCCCCCCCCCCC(=O)O`, the Potency entry in [13], in test [2], in [3], in test [20], in test [4] and in [15] was “inactive” each time. Further, the Potency entry in test [16], in test [17], in test [6], in test [7], in [8] and in test [18] was “inactive” each time. The Potency entry in [9], in test [10] and in test [12] was “inactive” in each case.

Turning to `Nc1nnc(-c2ccc([N+](=O)[O-])o2)o1`, the Potency is 54.5 µM (active) in test [13] and 48.6 µM (active) in test [4]. The Potency entry in test [2], in [14], in [5], in [16], in test [17] and in [6] was “inactive” throughout. In addition, the Potency entry in test [7], in test [10], in test [11], in [19] and in [12] was “inactive” throughout.

Turning to `c1ccc2sc(SN(C3CCCCC3)C3CCCCC3)nc2c1`, the Potency result in [13], in [2], in test [4], in test [5], in test [15] and in [16] was “inactive” in each case. The Potency entry in test [17], in test [6], in test [7], in test [8], in test [18] and in test [9] was “inactive” each time. Moreover, the Potency result in test [10], in [11], in test [19] and in test [12] was “inactive” each time.

Take `CC(=O)Oc1ccc([N+](=O)[O-])cc1CCl`: the Potency result in test [1], in [2], in test [3], in test [5], in [15] and in test [16] was “inactive” each time. The Potency result in test [17], in test [6], in test [7], in [8], in test [9] and in test [10] was “inactive” each time. In test [12], the Potency entry was “inactive”.
